# Laboratory results published in PubChem BioAssay.
# Values joined by “and” are separate entries in the source; they are usually repeats but may differ in a detail not shown here. Equal values may be shown once. Active and inactive are the calls of the source.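 Rule for the calls: active = compound whose remaining NAD level is above about 45 nM (limit read from the data); inactive = the rest.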
# System: not listed separately
# Experiment: survival rescue of mitochondrial mutant cells in low glucose, primary screen, MELAS cybrids, Rieske KO mouse fibroblasts, CellTiter-Glo (AID 1508586);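 note: z relative to plate mean and SD of compound and empty wells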
# Conditions: Rieske KO mouse fibroblast survival, CellTiter-Glo 72 h
row,SMILES,z-score
1,O=C(Cn1ccnc1[N+](=O)[O-])NCCO,-0.143
2,Cc1[nH]c(C)c(Cl)c(=O)c1Cl,-1.35
3,C[C@H]1COc2c(C3(N)CC3)c(F)cc3c(=O)c(C(=O)O)cn1c23,-0.0845
4,CC(C)(O)c1ccccc1CC[C@@H](SCC1(CC(=O)O)CC1)c1cccc(/C=C/c2ccc3ccc(Cl)cc3n2)c1,0.134 and -0.566
5,CCN1CCN(c2cc3c(cc2F)c(=O)c(C(=O)O)cn3C2CC2)CC1,-0.808 and -0.546
6,CCN1CC(CCN2CCOCC2)C(c2ccccc2)(c2ccccc2)C1=O (stereo not given),-0.241 and -0.506
7,COC(=O)CCc1ccc(OCC(O)CNC(C)C)cc1 (stereo not given),-0.149 and -1.1 and -1.41
8,CC(=O)Nc1ccc(OCC(O)CNC(C)C)cc1 (stereo not given),-0.287 and 0.516
9,Cc1ccc(C(=O)c2ccc(CC(=O)O)n2C)cc1,0.161 and -0.684
10,CN1CCN(c2c(F)cc3c(=O)c(C(=O)O)cn4c3c2SCC4)CC1,0.617 and -0.349
11,COc1cc(N)c(Cl)cc1C(=O)NC1CCN(Cc2ccccc2)CC1,0.069
12,O=C(O)P(=O)(O)O,-0.123
13,CCCCCCCCCCCCCCCCOP(=O)([O-])OCC[N+](C)(C)C,-0.431
14,CN(C)CCCSc1ccccc1NC(=O)/C=C/c1ccccc1,-0.0543
15,CC(C)(C(=O)c1cccnc1)c1cccnc1,0.502
16,NC(=NCCCCCCN=C(N)/N=C(\N)Nc1ccc(Cl)cc1)/N=C(\N)Nc1ccc(Cl)cc1,-0.0121
17,CC1(C)S[C@@H]2[C@H](NC(=O)[C@H](N)c3ccccc3)C(=O)N2[C@H]1C(=O)O,-0.285 and -0.0992
18,CC1CCc2cc(F)cc3c(=O)c(C(=O)O)cn1c23 (stereo not given),-0.162 and -0.0831
19,CC1(C)O[C@@H]2C[C@H]3[C@@H]4CCC5=CC(=O)CC[C@]5(C)[C@@]4(F)[C@@H](O)C[C@]3(C)[C@]2(C(=O)CCl)O1,1.13
20,CCN(CC)C(=O)N1CCN(C)CC1,-0.23 and -0.00609

row,SMILES,z-score
1,COc1ccc(C(=O)NCc2ccc(OCCN(C)C)cc2)cc1OC,-0.0117 and -0.161
2,CC(Oc1c(Cl)cccc1Cl)C1=NCCN1 (stereo not given),-0.104 and -1.04
3,CN1CCCCC1CCN1c2ccccc2Sc2ccc(S(C)=O)cc21 (stereo not given),-0.192 and -0.653
4,CN1C(C)(C)CCCC1(C)C,1.08
5,CN(CCCN1c2ccccc2CCc2ccccc21)CC(=O)c1ccc(Cl)cc1,0.354
6,CCOC(=O)C1=C(C)NC(C)=C(C(=O)OCC)C1c1ccccc1/C=C/C(=O)OC(C)(C)C,0.213 and 0.0479
7,CC(C(=O)O)c1ccc(C(=O)c2cccs2)cc1 (stereo not given),-0.115 and -0.0807
8,NC(N)=Nc1nc(CSCC/C(N)=N/S(N)(=O)=O)cs1,0.0847 and 0.907
9,CC(=O)Nc1ccc(CC(=O)O)cc1,-0.418
10,CC(=O)OC/C=C(C)/C=C/C=C(C)/C=C/C1=C(C)CCCC1(C)C,-0.15
11,Cn1c(=O)c2c(ncn2CCO)n(C)c1=O,-0.0506
12,CN(C)/N=N/c1nc[nH]c1C(N)=O,0.971
13,C[C@@](Cc1ccc(O)c(O)c1)(NN)C(=O)O,0.573 and -0.159 and -0.894
14,O=C1c2ccccc2C(=O)c2c1ccc(O)c2O,-0.449
15,CC(C)NCC(O)c1ccc2ccccc2c1 (stereo not given),-0.347 and -0.52
16,CCOC(=O)OC(C)OC1=C(C(=O)Nc2ccccn2)N(C)S(=O)(=O)c2ccccc21 (stereo not given),-0.115 and 1.2 and 1.74
17,COc1cc(C(=O)NCc2ccc(OCCN(C)C)cc2)cc(OC)c1OC,-0.723 and -0.201
18,Nc1nc2c(ncn2CCC(CO)CO)c(=O)[nH]1,-0.179 and 0.138 and 0.0729
19,CC(C)(Oc1ccc(Cl)cc1)C(=O)O,-0.207 and -0.151

# Molecular target: NAD(+) hydrolase SARM1 (Homo sapiens) (UniProt Q6SZW1)
# Sequence (Q6SZW1 whole entry, looked up): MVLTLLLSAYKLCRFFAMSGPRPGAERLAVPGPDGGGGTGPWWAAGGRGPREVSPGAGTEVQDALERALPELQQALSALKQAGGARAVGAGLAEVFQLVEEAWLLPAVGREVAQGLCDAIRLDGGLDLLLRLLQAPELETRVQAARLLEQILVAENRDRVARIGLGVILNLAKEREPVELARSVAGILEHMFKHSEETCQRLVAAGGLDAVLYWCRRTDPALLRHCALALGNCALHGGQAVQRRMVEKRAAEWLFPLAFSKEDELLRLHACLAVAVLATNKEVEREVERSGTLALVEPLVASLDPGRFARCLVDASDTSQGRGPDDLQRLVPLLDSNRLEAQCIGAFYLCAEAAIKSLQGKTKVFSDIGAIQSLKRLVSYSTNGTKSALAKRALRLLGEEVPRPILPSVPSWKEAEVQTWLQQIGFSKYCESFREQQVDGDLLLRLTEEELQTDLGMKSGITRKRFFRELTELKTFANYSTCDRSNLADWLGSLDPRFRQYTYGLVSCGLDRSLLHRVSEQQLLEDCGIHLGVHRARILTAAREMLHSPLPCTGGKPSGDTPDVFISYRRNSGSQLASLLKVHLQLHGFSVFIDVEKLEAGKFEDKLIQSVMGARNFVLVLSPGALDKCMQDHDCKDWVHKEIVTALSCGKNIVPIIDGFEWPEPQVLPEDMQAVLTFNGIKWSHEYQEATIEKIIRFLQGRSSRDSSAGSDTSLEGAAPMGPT
# Experiment: SARM1 TIR NADase inhibitors, cell lysate, NAD-Glo luminescence (AID 1508614);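 note: higher remaining NAD means stronger inhibition of SARM1 NADase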
# Conditions: SAM-TIR HEK293T lysate NADase, at 1 µM, stronger effect = higher value
row,SMILES,remaining NAD
1,Cc1[nH]c(C)c(Cl)c(=O)c1Cl,10 nM (inactive)
2,C[C@H]1COc2c(C3(N)CC3)c(F)cc3c(=O)c(C(=O)O)cn1c23,10 nM (inactive)
3,CC(C)(O)c1ccccc1CC[C@@H](SCC1(CC(=O)O)CC1)c1cccc(/C=C/c2ccc3ccc(Cl)cc3n2)c1,10 nM (inactive)
4,CCN1CCN(c2cc3c(cc2F)c(=O)c(C(=O)O)cn3C2CC2)CC1,10 nM (inactive)
5,CCN1CC(CCN2CCOCC2)C(c2ccccc2)(c2ccccc2)C1=O (stereo not given),10 nM (inactive)
6,Cc1ccc(C(=O)c2ccc(CC(=O)O)n2C)cc1,10 nM (inactive)
7,CN1CCN(c2c(F)cc3c(=O)c(C(=O)O)cn4c3c2SCC4)CC1,10 nM (inactive)
8,O=C(O)P(=O)(O)O,10 nM (inactive)
9,CCCCCCCCCCCCCCCCOP(=O)([O-])OCC[N+](C)(C)C,10 nM (inactive)
10,CC(C)(C(=O)c1cccnc1)c1cccnc1,100 nM (active)
11,CC1(C)S[C@@H]2[C@H](NC(=O)[C@H](N)c3ccccc3)C(=O)N2[C@H]1C(=O)O,10 nM (inactive)
12,CC1CCc2cc(F)cc3c(=O)c(C(=O)O)cn1c23 (stereo not given),10 nM (inactive)
13,CCN(CC)C(=O)N1CCN(C)CC1,10 nM (inactive)
14,COc1ccc(C(=O)NCc2ccc(OCCN(C)C)cc2)cc1OC,14 nM (inactive)
15,CC(Oc1c(Cl)cccc1Cl)C1=NCCN1 (stereo not given),10 nM (inactive)
16,CN1CCCCC1CCN1c2ccccc2Sc2ccc(S(C)=O)cc21 (stereo not given),10 nM (inactive)
17,NC(N)=Nc1nc(CSCC/C(N)=N/S(N)(=O)=O)cs1,10 nM (inactive)
18,CC(=O)Nc1ccc(CC(=O)O)cc1,10 nM (inactive)
19,CC(=O)OC/C=C(C)/C=C/C=C(C)/C=C/C1=C(C)CCCC1(C)C,10 nM (inactive)
20,CN(C)/N=N/c1nc[nH]c1C(N)=O,10 nM (inactive)
21,C[C@@](Cc1ccc(O)c(O)c1)(NN)C(=O)O,10 nM (inactive)
22,CC(C)NCC(O)c1ccc2ccccc2c1 (stereo not given),10 nM (inactive)
23,CCOC(=O)OC(C)OC1=C(C(=O)Nc2ccccn2)N(C)S(=O)(=O)c2ccccc21 (stereo not given),10 nM (inactive)
24,COc1cc(C(=O)NCc2ccc(OCCN(C)C)cc2)cc(OC)c1OC,10 nM (inactive)
25,Nc1nc2c(ncn2CCC(CO)CO)c(=O)[nH]1,10 nM (inactive)
26,CC(C)(Oc1ccc(Cl)cc1)C(=O)O,10 nM (inactive)
